Experiment [1] in a line: cAMP Responsive Elements (CRE) small molecule antagonists, cell-based qHTS assay: qHTS cell viability counter screen (AID 2060913). Further: nearly all actives have a fitted effect of over 40% in size. The essentials:
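Steps: cells plated and held 18 hrs at 37 C/5% CO2; compounds and NKH477 (0.25 uM final) added; 3 hrs incubation; reporter substrate read; CellTiter-Glo added to measure cytotoxicity by luminescence.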
On the technique in general: Quantitative high-throughput screening tests each substance at several concentrations.

A short description of experiment [2]: cAMP Responsive Elements (CRE) small molecule agonists, cell-based qHTS assay: qHTS cell viability counter screen (AID 2060914).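 Further: viability read after 3 h of compound exposure; nearly all actives have a fitted effect of over 50% in size.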 Summed up: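 CRE-bla HEK 293T cells, plated 18 h at 37 °C, were exposed to compounds for 3 h at 37 °C/5% CO2. Viability was then measured in the same wells by CellTiter-Glo luminescence after 30 min at room temperature.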

Records with an inconclusive call do not appear. Values without a mark were called inactive. Active and inactive are the calls of the source. The call rests on the fitted dose curve; in most records, active means well fitted cell-killing curve with a large enough effect in the repeat runs; inconclusive means weak or mixed curves, or effect the other way; inactive means flat fitted curve, though single readings scatter.
On the % scale 0 is the no-effect control and ±100 the full control effect.

Regarding `O=Cc1ccc(F)c(Br)c1`, the Potency result in experiment [1] and in experiment [2] was “inactive” each time.
For `Nc1ccc(S(=O)(=O)NCc2ccccc2)cc1`, the Potency result in experiment [1] and in experiment [2] was “inactive” in each case.
As for `CCCCCCS`, the Potency result in experiment [1] and in experiment [2] was “inactive” in each case.
With `CC(CNC1CCCCC1)OC(=O)c1ccccc1` (stereo unspecified), the Potency entry in experiment [1] and in experiment [2] was “inactive” in each case.
On to `O=C1OCCO1`, for which the Potency entry in experiment [1] and in experiment [2] was “inactive” in each case.
Consider `O=C(O)CN(CCN(CC(=O)O)CC(=O)O)CCN(CC(=O)O)CC(=O)O`, for which, in experiment [1], the viability change, negative = cytotoxic was 8.32% [at 18.9 µM]. Moreover, the activity change, negative = cytotoxicity in experiment [2] is 3.54% [at 18.9 µM].
For the compound `CC(C)OC(=O)c1ccccc1C(=O)OC(C)C`, the Potency result in experiment [1] and in experiment [2] was “inactive” throughout.
Consider `CC1(C)CCC(C)(C)c2cc(NC(=O)c3ccc(C(=O)O)cc3)ccc21`, for which the Potency entry in experiment [1] and in experiment [2] was “inactive” each time.
For the compound `C=CCCCCCCCCC(=O)OCCCC`, the Potency entry in experiment [1] and in experiment [2] was “inactive” in each case.
Regarding `CC(C)C[C@H](NC(=O)CNC(=O)[C@H](Cc1ccc(O)cc1)NC(=O)[C@H](CO)NC(=O)[C@H](Cc1c[nH]c2ccccc12)NC(=O)[C@H](Cc1cnc[nH]1)NC(=O)[C@@H]1CCC(=O)N1)C(=O)N[C@@H](CCCN=C(N)N)C(=O)N1CCC[C@H]1C(=O)NCC(N)=O` (stereo in doubt), the Potency entry in experiment [1] and in experiment [2] was “inactive” each time.
Consider `Cc1ncsc1CCO`, for which the Potency result in experiment [1] and in experiment [2] was “inactive” throughout.
On to `c1ccc(COCc2ccccc2)cc1`, for which the Potency entry in experiment [1] and in experiment [2] was “inactive” each time.
As to `COc1ccc(-c2coc3cc(O)cc(O)c3c2=O)cc1`, the Potency result in experiment [1] and in experiment [2] was “inactive” each time.
With `CC1CCC(C(C)(C)O)CC1` (stereo unspecified), the Potency entry in experiment [1] and in experiment [2] was “inactive” in each case.
As for `OC[C@@H](O)[C@@H](O)[C@H](O)[C@H](O)CO`, the Potency result in experiment [1] and in experiment [2] was “inactive” throughout.
In the case of `SCCSCCS`, the Potency result in experiment [1] and in experiment [2] was “inactive” throughout.
For the compound `CCCCCCOCCOCCO`, the Potency entry in experiment [1] and in experiment [2] was “inactive” each time.
As to `CCCC(CCC)(C(=O)OCC)C(=O)OCC`, the Potency entry in experiment [1] and in experiment [2] was “inactive” throughout.
For the compound `CCC(=O)c1ccc(O)cc1`, the Potency entry in experiment [1] and in experiment [2] was “inactive” throughout.
With `O=C(O)c1cccc([N+](=O)[O-])c1`, the Potency entry in experiment [1] and in experiment [2] was “inactive” in each case.
Consider `Cc1ccc(O)cn1`, for which the Potency entry in experiment [1] and in experiment [2] was “inactive” in each case.
With `O=[N+]([O-])c1cncn1CCN1CCOCC1`, the Potency entry in experiment [1] and in experiment [2] was “inactive” throughout.
On to `CO[C@H]1O[C@H](CO)[C@@H](O)[C@H](O)[C@H]1O`, for which the Potency result in experiment [1] and in experiment [2] was “inactive” throughout.
Turning to `CC(=O)[O][Al]`, the Potency entry in experiment [1] and in experiment [2] was “inactive” each time.
Consider `NC(N)=NC(N)=NCCc1ccccc1`, for which the Potency result in experiment [1] and in experiment [2] was “inactive” throughout.
For `NS(=O)(=O)c1cc2c(cc1Cl)NC(CSCc1ccccc1)=NS2(=O)=O`, the Potency entry in experiment [1] and in experiment [2] was “inactive” in each case.
Consider `C=CC(C)(CCC=C(C)C)OC(=O)c1ccccc1` (stereo unspecified), for which the Potency entry in experiment [1] and in experiment [2] was “inactive” in each case.
In the case of `Clc1ccc(Sc2cc(Cl)c(Cl)cc2Cl)cc1`, the Potency entry in experiment [1] and in experiment [2] was “inactive” throughout.
Take `CC1(C)COCN1`: the Potency entry in experiment [1] and in experiment [2] was “inactive” in each case.
With `CC(C)(C)C(=O)C1C(=O)c2ccccc2C1=O`, the Potency result in experiment [1] and in experiment [2] was “inactive” throughout.
Consider `CC(C)OC(=O)OCOP(=O)(CO[C@H](C)Cn1cnc2c(N)ncnc21)OCOC(=O)OC(C)C`, for which the Potency entry in experiment [1] and in experiment [2] was “inactive” each time.
With `COC(=O)CCCCC(=O)OC`, the Potency result in experiment [1] and in experiment [2] was “inactive” each time.
As to `O=C(O)Cc1ccc2c(c1)C(=O)c1ccccc1CO2`, the Potency result in experiment [1] and in experiment [2] was “inactive” each time.
Take `CCCCCc1ccc(O)cc1`: the Potency entry in experiment [1] and in experiment [2] was “inactive” each time.
As to `CC1(C)CC(N=C=O)CC(C)(CN=C=O)C1` (stereo unspecified), the Potency result in experiment [1] and in experiment [2] was “inactive” in each case.
Consider `c1cc(C(c2ccc(OCC3CO3)cc2)C(c2ccc(OCC3CO3)cc2)c2ccc(OCC3CO3)cc2)ccc1OCC1CO1` (stereo unspecified), for which the Potency result in experiment [1] and in experiment [2] was “inactive” throughout.
As to `CC(C)(C)c1n[nH]c(=S)n(N)c1=O`, the Potency entry in experiment [1] and in experiment [2] was “inactive” throughout.
As for `CN(C)Cc1cc(CN(C)C)c(O)c(CN(C)C)c1`, the Potency result in experiment [1] and in experiment [2] was “inactive” each time.
For `CCn1cc(C(=O)O)c(=O)c2ccc(C)nc21`, the Potency entry in experiment [1] and in experiment [2] was “inactive” throughout.
On to `CC(C)c1cc2c(cc1S(=O)(=O)O)[C@@]1(C)CCC[C@@](C)(C(=O)O)[C@@H]1CC2`, for which the Potency entry in experiment [1] and in experiment [2] was “inactive” each time.
As to `CCn1c2ccccc2c2cc(N)ccc21`, the Potency entry in experiment [1] and in experiment [2] was “inactive” throughout.
On to `C[C@@H](O)C(=O)O`, for which the Potency entry in experiment [1] and in experiment [2] was “inactive” throughout.
As to `CC(=O)Nc1ccc(S(N)(=O)=O)cc1`, the Potency result in experiment [1] and in experiment [2] was “inactive” throughout.
As for `Nc1cccc([N+](=O)[O-])c1`, the Potency result in experiment [1] and in experiment [2] was “inactive” throughout.
On to `CC[C@@H](CO)NCCN[C@@H](CC)CO`, for which the Potency entry in experiment [1] and in experiment [2] was “inactive” throughout.
With `CCCCCCCCCCCCCCCCO`, the Potency result in experiment [1] and in experiment [2] was “inactive” throughout.
Take `CCO/C([O-])=N/c1c[n+](N2CCOCC2)no1`: the Potency result in experiment [1] and in experiment [2] was “inactive” each time.
For `CC1(C)O[C@@H]2C[C@H]3[C@@H]4CCC5=CC(=O)CC[C@]5(C)[C@@]4(F)[C@@H](O)C[C@]3(C)[C@]2(C(=O)CCl)O1`, the Potency entry in experiment [1] and in experiment [2] was “inactive” throughout.

The record behind these values is PubChem BioAssay (Tox21).
